Most compounds without a hit are left out; they make up all but 11% or so of the library.
FLuc inh – blocks purified firefly luciferase enzyme activity; P08659; purified P. pyralis luciferase, luminescence, biochemical; Potency, µM (top dose mostly 115 µM), most hits filed as inhibitors; actives 2.5% (n = 76,000); note: nearly all actives have a fitted effect of over 65% in size
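FLuc 10nM, D-luciferin 10uM, ATP 10uM, Mg acetate 10mM, Tris acetate pH 7.5, Tween/BSA; cpd qHTS; enzyme added last; CCD luminescence.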
hNpr1 antagonist – antagonists of human natriuretic peptide receptor Npr1; HEK293 hNpr1 GloSensor cGMP, ANP-stimulated luminescence; Potency, µM (highest dose often 46.3 µM), without a hit: at the top dose activity change, negative = inhibition, hits mostly inhibitors; actives 1.6% (n = 76,000); AID 1347048; calls by dose curve; note: nearly all actives have a fitted effect of over 60% in size
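Compound pre-incubated 30 min at room temperature on GloSensor-loaded HEK293 cells stably carrying hNpr1 and the pGS-40F cGMP biosensor. Stimulation uses hNppA at 0.1 nM final; luminescence is taken at baseline and 20 min post-agonist.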
3T3 cytotox – NIH 3T3 cell cytotoxicity | actives 4.3% (n = 94,000) | NIH 3T3 viability, CellTiter-Glo ATP luminescence, 48-72 h | Potency, µM (highest dose often 96.7 µM), for inactives: at the highest dose activity change, negative = cytotoxicity, actives largely listed as inhibitors; note: nearly all actives have a fitted effect of over 55% in size
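Mouse fibroblast NIH 3T3 cells, 400 per well, received compound via pintool and were incubated for 48 or 72 hr prior to CellTiter-Glo ATP luminescence measurement.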
HEK293 tox – kills HEK 293 cells | HEK 293 viability, ATP luminescence (CellTiter-Glo), 48-72 h | Potency, µM (top dose mostly 115 µM), inactives show at the highest dose activity change, negative = cytotoxicity, hits mostly inhibitors | actives 6.6% (n = 94,000); note: nearly all actives have a fitted effect of over 60% in size
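HEK 293 seeded at 250 cells/well receive compound via pintool. After 48 or 72 hr at 37 degree Celsius, 5% CO2 and 95% humidity, CellTiter-Glo is dispensed and luminescence read following 10 min at room temperature.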
An asterisk follows results filed as active; i = inactive; ? = inconclusive; / = not tested or not shown; [ ] = remark or other dose. Unless noted, calls come from the whole dose curve; as a rule, active = well fitted curve in the direction sought with a large enough effect; inconclusive = small, poorly fitted or top-dose-only effect, or another doubt; inactive = no such curve, though single readings can be large; an effect the other way counts as inactive or inconclusive. % is set by controls: 0 for no effect and ±100 for the full control effect; potency is the fitted concentration of half-maximal effect.

SMILES | FLuc inh | hNpr1 antagonist | 3T3 cytotox | HEK293 tox
O=C(NCc1ccc(F)cc1)N1CC(Oc2ccc(-c3noc(-c4ccccc4)n3)cc2)C1 | ? | 14µM* | ? | ?
CNC(=O)C1(C)CN(Cc2ccccc2)Cc2ccc(Nc3ccccc3)nc21 (stereo not drawn) | ? | ? | ? | 79µM*
COc1ccc(CN2C(=O)CO[C@H]3CN(C4CCC4)C[C@H]32)cc1 | i | -14%[70.6 µM] | -21%[138 µM] | ?
COc1ccccc1Nc1ccnc(N2CCC(NC(=O)c3ccc(Cl)nc3)CC2)n1 | / | / | -21% | ?
O=[N+]([O-])c1cccc(-c2noc([C@@H]3C[C@@H](O)CN3CC3CCCCC3)n2)c1 | i | -12%[70.6 µM] | ? | 63µM*
O=C(N[C@@H]1CN(Cc2ccccn2)CCC[C@H]1O)c1ccc(OCc2ccccc2)cc1 | i | -10%[70.6 µM] | ? | 89µM*
O=C(CN1C(=O)NC(c2ccccc2Cl)C2=C1COC2=O)Nc1ccc(C(F)(F)F)cc1 (stereo not drawn) | i | 1% | ? | ?
CC1=C[C@@H](CN2C(=O)c3ccccc3C2=O)[C@H](C(C)C)C[C@H]1Cc1nc2ccccc2[nH]1 | i | ? | 25µM* | 32µM*
COCCn1ccc2c(C3=CCOCC3)nc(-c3cccc4[nH]ccc34)cc21 | i | -1%[70.6 µM] | 50µM* | 28µM*
CC1=C[C@@H](CO)[C@H](C(C)C)C[C@H]1CC(=O)NCc1ccc(C(F)(F)F)cc1 | i | 0%[70.6 µM] | ? | 40µM*
COCCNC(=O)c1nc2c(o1)CCN(Cc1cc(C)cc(F)c1)CC2 | i | -11%[70.6 µM] | ? | ?
CCC(CC)C(=O)N1CCC(Oc2nccnc2N(C)C)C1 (stereo not drawn) | 35µM* | 2% | 0% | ?
C[S+](=O)([O-])NC1CCCN(Cc2ccc(-c3cncnc3)cc2)C1 (stereo not drawn) | / | / | -27% | ?
COCCCn1c(=O)c(C(=O)N2CCN([S+](=O)([O-])c3cccc(C(F)(F)F)c3)CC2)nc2cccnc21 | / | / | -26% | 2%
COCc1nnc(C2CC3(CCN(C(=O)c4ccnn4C)CC3)CN2C)o1 (stereo not drawn) | / | / | i | -5%
CC(=O)NC[C@@H]1C=C(C)[C@H](Cc2nc3ccc(C)cc3[nH]2)C[C@H]1C(C)C | i | ? | 71µM* | ?
O=C(CNC(=O)c1ccc(-c2cnc3ccccc3c2)cc1)NCc1ccccc1Cl | / | / | -31% | ?
N#Cc1cccc(-c2c(C(=O)NCc3cccc(C(F)(F)F)c3)nc3sccn23)c1 | / | / | ? | 35µM*
CN(Cc1ccccc1)Cc1nnc(C(=O)N2CCC[C@@H]2c2cccc(F)c2)n1-c1ccccc1 | i | -10% | ? | ?
COc1ccccc1Nc1ncc2c(n1)CN(C(=O)c1cccc(O)c1)CCN2 | i | -26%[70.6 µM] | -3%[138 µM] | 100µM*
COC1CN(c2cccc(F)c2)C12CCN(C(=O)NC1CCCCC1)CC2 (stereo not drawn) | i | 2% | ? | 45µM*
C[C@@H]1C(=O)O[C@H]2[C@H]1CC[C@@]1(C)Cc3sc(Nc4ccc(O)cc4)nc3[C@@H](C)[C@H]21 | ? | ? | 63µM* | 35µM*
COc1ccc(C(=O)Nc2nc3c(s2)C[C@@H]2[C@](C)(CO)[C@H](O)CC[C@@]2(C)[C@@H]3CC(=O)NCc2ccccc2)cc1 | i | -20% | ? | -16%
Cc1ccc(C(=O)N2CCC3(CC2)CC(N(Cc2ccccc2)C2CC2)CCO3)s1 (stereo not drawn) | i | -25% | ? | ?
CNC(=O)c1nc2cccnc2n(-c2ccccc2OC)c1=O | / | / | -21%[138 µM] | -4%[172 µM]
SMILES | FLuc inh | hNpr1 antagonist | 3T3 cytotox | HEK293 tox
COc1ccc(N2CCN(c3nc(C(=O)NC4CC4)cs3)CC2)cc1 | i | ? | 28µM* | 32µM*
CCOc1ccc2c(n1)CCN(C(=O)c1nn(C)c3ccccc13)C2 | i | 5% | -13% | -5%
O=C(c1ccccc1Cl)N1CCCC(c2nn(-c3cccc(Cl)c3)c(=O)[nH]2)C1 (stereo not drawn) | i | 14% | 35µM* | 35µM*
Fc1ccc(Cc2nc3nccc(-c4ccccc4)n3n2)cc1 | ? | -2% | ? | ?
COc1ccccc1-c1cccc(CN2CCCC(C(=O)Nc3ccc(F)cc3)C2)c1 (stereo not drawn) | / | / | ? | 13µM*
CCCNc1cc(N2CCC(CCC(=O)N3CCN(c4cccc(C)c4)CC3)CC2)ncn1 | ? | ? | ? | 20µM*
COc1cccc([S+](=O)([O-])N2CCC(c3nn(-c4ccccn4)c(=O)[nH]3)CC2)c1 | / | / | -12% | ?
Cn1c2c(c3cc(F)ccc31)CN(C(=O)Nc1cccc(F)c1)CC2 | ? | -15% | 22µM* | 45µM*
CC(C)(C)COC(=O)N1C[C@@H](CO)[C@@H]2Oc3c(F)cccc3[C@@H]21 | / | / | 32µM* | ?
CN(C)c1cccc(NC(=O)c2ccnc(-c3nnc4ccc(N5CCOCC5)nn34)c2)c1 | i | 5% | ? | -28%
Cc1cccc(S(=O)(=O)Nc2cccn3nc(C4CCC4)nc23)c1 | i | -2% | 45µM* | ?
O=C(NC1CCN(c2nc3ncccc3o2)C1)c1ccccc1 (stereo not drawn) | / | / | 2%[138 µM] | -3%[172 µM]
Cc1nnc2ccc(N3CCN(C(=O)c4ccccc4Cl)CC3)nn12 | / | / | ? | -13%
O=C(NCc1ccccc1)C1CCc2nnc(CN[S+](=O)([O-])c3ccccc3Cl)n21 (stereo not drawn) | / | / | -9% | i
Cc1cc(C)n(-c2cccc(-c3nc(C4CCOC4)no3)c2)n1 (stereo not drawn) | i | 5% | ? | ?
CC1(C(=O)NC2COC2)CN(Cc2ccccc2)Cc2ccc(Nc3ccccc3)nc21 (stereo not drawn) | i | -2%[70.6 µM] | 40µM* | 89µM*
O=C(CN1C(=O)COc2ccc(C(=O)COc3ccc(Cl)cc3F)cc21)NC1CCCCC1 | i | 3% | ? | 28µM*
CN(c1ccccc1)c1ccc2nnc(-c3cc(C(=O)NCc4cccnc4)ccn3)n2n1 | i | -1%[70.6 µM] | 25µM* | 100µM*
CN(C)CCNC(=O)c1nc2nc(-c3ccccc3)c(-c3ccccc3F)cc2n1C | i | ? | 35µM* | 50µM*
Cn1ncc2c(C(=O)NC3CCOCC3)cc(-c3cccc(C(F)(F)F)c3)nc21 | / | / | ? | -3%
COc1ccc(-c2nc(C(=O)NCc3cccnc3)n3ccccc23)cc1 | i | 1% | ? | ?
CC(C)c1ccc(-n2cc(CN3CCCC(O)(CN(C)C)C3)cn2)cc1 (stereo not drawn) | ? | 3% | ? | 22µM*
